ALR inh = blocks human ALR sulfhydryl oxidase activity. P55789. inhibition, % (no concentration beside the values). AID 485317. purified ALR, DTT oxidation, H2O2 HRP-luminol luminescence. hit rate 3.8% among 290,000;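 active = mean replicate inhibition above about 79%, with every replicate also reaching it, limit read from the data; inconclusive = only one of the two criteria met; inactive = mean below limit and not every replicate reaching it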
AHR act = activates the human aryl hydrocarbon receptor. P35869. AHR-responsive luciferase reporter cells, luminescence. activation, % at 5 µM. hit rate 2.5% among 320,000; in the data active = activation above about 47%;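 note: 0% = vehicle wells and 100% = reference agonist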
VLA-4 inh = inhibition in a human VLA-4 binding assay; P13612; VLA-4 expressing cells, ligand binding flow cytometry; inhibition, % (about 7 µM as worked out from the volumes in the protocol); hit rate 0.2% among 330,000; AID 2557; in the data active = inhibition above about 50%
SUMO Mot1 rescue = inhibitors of SUMOylation pathway: yeast Mot1-301 growth rescue; S. cerevisiae Mot1-301 growth rescue, ATP luminescence, 38.5C; percent above DMSO median, 100 means doubled; growth rescue, % at 18.8 µM; hit rate 1% among 320,000;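 active = every valid replicate shows activation above 250% relative to neutral control wells; inactive = the rest, any valid replicate at or below 250%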;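 note: OY570 slx delta 5 strain wells were the positive control but not used for scaling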
A1 inh = inhibitors of the anti-apoptotic protein A1, read as caspase activation. MEF A1-2A-BIM cells, Caspase-Glo 3/7 luminescence, 3 h; percent of clofoctol response, vehicle zero. caspase activation, % (no concentration beside the values). hit rate 0.066% among 330,000;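 active = over half of replicate activation scores above 10%, or exactly half above 10 with the replicate mean above 10; inconclusive = replicate mean below 10 yet half the replicates above 10; inactive = over half of replicates below 10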
Efflux pump mplx = blocks antifungal efflux pumps in multiplex yeast assay | AID 485275 | hit rate 0.44% among 330,000 | S. cerevisiae Candida pump triplex, Nile Red efflux | inhibition, % at 10 µM;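 active = plate passing quality check with inhibition over a set limit, or well fluorescence over plate mean plus 4 SD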;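 note: Nile Red retained in pooled yeast measured as flow cytometry median fluorescence; 0% = buffer negative control and 100% = Enniatin B positive control; higher means more Nile Red kept so more efflux inhibition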
* marks the source's active call; other numbers are inactive results; ? = inconclusive; / = not tested or not shown. Shown are actives, neighbours in structure and some others; about 7.2% of the full set was active somewhere.

SMILES	ALR inh	AHR act	VLA-4 inh	SUMO Mot1 rescue	A1 inh	Efflux pump mplx
CC(C)(C)CC(=O)Nc1cccc(-c2cn3cccnc3n2)c1	/	47.6*	0.0	-1.4	-0.1	0.0
C=CCn1c(C)c(C(C)=O)c(N2CCOCC2)nc1=S	-7.5	6.9	-1.6	15.6	0.1	0.2
CCN(Cc1ccncc1)S(=O)(=O)c1ccc(C(C)=O)cc1	89.7*	2.7	2.5	3.1	0.0	-0.1
Cc1cc(Nc2nc(Cl)c(Cl)cc2Cl)n(-c2ccccc2)n1	-1.0	67.8*	19.0	-4.4	0.0	-0.3
O=[N+]([O-])c1ccc(NCCCN2CCOCC2)c([N+](=O)[O-])c1	-4.2	1.6	3.6	600.4*	0.3	0.1
COc1ccccc1CN(C)S(=O)(=O)c1cccs1	-2.2	1.1	5.6	-20.8	-0.3	0.1
COc1ccccc1CC1CC(=O)N(c2ccccc2)C1=O (stereo not given)	/	-7.5	10.8	-4.5	0.7	0.0
Cc1ccccc1C(=O)O/N=C(\N)Cc1cccs1	-2.1	24.3	22.0	-12.8	-7.8	0.0
CCOc1cc(N2CCOCC2)c(OCC)cc1NC(=O)COc1ccc2ccc(=O)oc2c1	-58.7	2.0	-13.9	7.2	0.3	0.1
Cc1cc(=O)[nH]c(Nc2ccc(N(C)C)cc2)n1	98.7*	55.4*	1.9	16.3	1.2	0.0
Cc1cc(NC(=O)CN2CCN(c3ccc(O)cc3)CC2)no1	98.6*	-2.5	3.3	74.9	0.2	0.4
O=C(Cc1cccs1)N1CCCC(c2nc3c(nnn3Cc3ccccc3Cl)c(=O)[nH]2)C1 (stereo not given)	-6.7	-2.0	-2.8	-5.0	?	0.0
Cc1oc2cc(O)cc(C)c2c(=O)c1-c1cnn(-c2ccccc2)c1	/	-12.2	30.3	-7.9	-0.9	0.0
COc1ccc(-c2csc(Nc3cccnc3)n2)cc1	4.7	54.2*	4.3	24.0	0.5	0.1
CCOc1ccccc1NC(=O)NNC(=O)c1ccc2ccccc2c1	-1.7	49.1*	0.8	-9.5	-0.4	-0.1
CC(=O)NCCn1c(SCc2ccccc2F)nc2ccccc2c1=O	-5.3	0.5	5.9	5.1	-0.6	0.2
Cc1nc([N+](=O)[O-])cn1CC(=O)Nc1ccc([N+](=O)[O-])cc1	-1.1	0.6	6.2	1.7	0.5	-0.1
Cc1cc(NC(=O)c2cccc(S(=O)(=O)N3CCCCCC3)c2)no1	1.0	0.6	9.7	0.5	0.3	0.0
Cc1sc2nc(CN(Cc3cccs3)C(=O)NC3CCCCC3)[nH]c(=O)c2c1C	2.1	65.1*	-1.4	263.6	0.1	0.5
CCOC(=O)CSC1=NC(=O)/C(=C/c2ccc(OC)cc2)S1	98.6*	10.7	35.9	31.3	-0.8	0.1
CC(=O)NNC(=S)NC(=O)c1cccc([N+](=O)[O-])c1	72.8	3.1	-50.5	26.9	-0.2	-0.1
COc1cc(/C=C2/SC(=Nc3ccc(O)cc3)NC2=O)cc(OC)c1O	22.2	7.8	-413.8	-14.8	0.0	-0.1
Cc1cccc(NS(=O)(=O)c2ccccc2)n1	5.0	0.5	22.9	/	0.8	0.0
O=C1OC(c2ccccc2)=C/C1=C/N1CCCCC1	85.0*	30.7	-2.5	351.2	-0.5	0.0
O=C(O)CC12CC3CC(C1)CC(n1ncc(NCc4ccccc4)c(Cl)c1=O)(C3)C2	-3.9	0.4	8.2	-15.5	0.6	0.0
SMILES	ALR inh	AHR act	VLA-4 inh	SUMO Mot1 rescue	A1 inh	Efflux pump mplx
Cc1cc2occ(CC(=O)Nc3nnc(C4CC4)s3)c2cc1C	-1.2	0.8	14.9	685.1	2.7	0.0
Cc1cc(Nc2ccc(N3CCC(C)CC3)cc2)n2ncnc2n1	90.2*	-0.5	4.7	-13.1	-0.9	0.2
COc1ccc(-c2noc(N3CCC(C(=O)NC(C)c4ccccc4)CC3)n2)cc1 (stereo not given)	-12.0	0.0	6.0	21.1	0.8	0.0
O=C(NCCOc1ccc(F)cc1)C1CCC(=O)N(CC2CCCCC2)C1 (stereo not given)	-7.4	0.9	9.2	45.5	0.9	0.0
O=C(CNC(=O)c1ccc2c(c1)OCCO2)N/N=C/c1cccc(Br)c1	16.5	-2.6	-1.2	7.4	0.5	0.0
c1csc(CSc2nc3ccccc3s2)c1	93.8*	26.4	5.8	48.3	-4.8	0.1
Cc1ccc(O)c(NC(=O)CSc2n[nH]c(-c3ccccc3)n2)c1	7.5	8.2	4.3	-1.7	-0.6	0.1
O=C(N/N=C/c1ccc(OC(F)F)cc1)c1ccc(Br)cc1	0.9	10.2	0.3	63.3	0.5	-0.1
Cc1csc(=Nc2cccnc2)n1Cc1ccco1	33.8	9.2	-12.1	3.4	0.2	-0.4
O=C(OCn1ncc(Cl)c(Cl)c1=O)c1cccc(C(F)(F)F)c1	97.1*	5.1	14.7	55.9	?	-0.1
O=C(COC(=O)CCCNC(=O)c1ccc(Cl)cc1)Nc1ccc(Br)cc1	-4.1	0.5	-3.0	-13.5	-0.4	0.1
CC(C)(C)c1ccc(S(=O)(=O)/N=C2\C=C(NS(=O)(=O)c3ccccc3)C(=O)c3ccccc32)cc1	31.5	53.9*	-10.7	591.4	-1.3	-0.4
COc1ccc(NC(=O)c2ccc(NC(=O)COC(=O)CC(NC(=O)c3ccccc3Cl)c3ccccc3)cc2)cc1 (stereo not given)	/	8.3	5.5	/	0.6	-1.2
c1cncc(-c2nc(NCc3ccc4c(c3)OCO4)c3ccccc3n2)c1	-4.8	64.0*	-1.4	151.3	-0.8	0.4
COc1ccc(-c2cc3ccc(OC(C)C(=O)O)cc3oc2=O)cc1 (stereo not given)	-10.8	/	-4.5	62.7	0.1	0.1
CC1(NC(=O)CCNC(=O)c2ccc(C(C)(C)C)cc2)CCS(=O)(=O)C1 (stereo not given)	-0.1	0.2	36.6	-11.7	-0.9	-0.1
COC(=O)c1c(NC(C)=O)sc(C(=O)Nc2ccccc2C)c1C	-10.1	15.8	-5.7	15.1	0.0	-0.3
CCC(C(=O)N1CCc2ccccc2C1)n1nc(C)n2c(cc3occc32)c1=O (stereo not given)	3.0	4.8	5.0	-6.1	0.5	0.1
Cc1ccc(-c2ocnc2C(=O)Nc2nc(C)cs2)cc1	1.0	68.2*	0.9	24.4	-0.5	-0.1
CCN(CC)c1ccc(/C=N/N2CCN(c3ccccc3OC)CC2)cc1	99.0*	2.2	1.4	-4.9	-0.3	0.0
COc1ccc(/C=C/C(=O)c2ccncc2)c2ccccc12	-68.8	52.7*	-17.1	-35.5	-1.3	-0.6
COCCCn1c(=O)c2ccccc2n(Cc2ccc(C)cc2)c1=O	2.6	-0.3	9.3	42.4	0.5	0.1
Fc1ccc(C2Nc3cccc4cccc(c34)N2)cc1	-1.1	50.8*	3.5	73.4	-0.8	0.5
CSc1ccccc1NC(=O)CSCc1nc2sc(C)c(C)c2c(=O)[nH]1	56.9	4.0	3.4	10.2	0.3	0.0
CC(=O)Nc1ccc(-c2cc(N)n(-c3ccccc3)n2)cc1	-3.0	72.3*	-2.9	1.5	-6.9	-0.3
CCN1C(=O)c2cccc3c(S(=O)(=O)NCCc4c[nH]c5ccccc45)ccc1c23	-9.9	6.5	2.2	561.6	0.4	0.3
